This is one part of a sample in which hits are shown more often than they occur.
AMA1 RON2 block: qHTS for Inhibitors of AMA1-RON; Towards Development of Antimalarial Drug Lead: Primary Screen. Plasmodium falciparum AMA1 (3D7) - RON2 peptide interaction. AlphaScreen AMA1-biotinylated RON2 peptide binding. Potency, µM (top dose mostly 58.2 µM), usual class: inhibitors. 360,000 compounds, 0.2% hits. AID 720542, 2013; active = well fitted inhibition curve with a large enough effect; inconclusive = small, poorly fitted or top-dose-only effect; inactive = no such curve, though single readings can be large or run the other way; note: nearly all actives have a fitted effect of over 45% in size
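AMA1 (3D7) with his tag at 25 nM final met compounds first, then biotinylated RON2 peptide at 25 nM; detection used donor plus acceptor beads, 10 µg/mL apiece, read by AlphaScreen after 30 min at room temperature.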
CHX counter-1: Cycloheximide Counterscreen for Small Molecule Inhibitors of Shiga Toxin; cell reporter, cycloheximide protein synthesis inhibition counterscreen; max response, %; 300,000 compounds, 12% hits; AID 2314, 2010; in the data active = max response mostly above about 13%, no sharp cut-off; inactive = mostly below about 14%; note: read at 38.3 µM for the half of the compounds with a filed dose
Marburg entry inh: qHTS for inhibitors of binding or entry into cells for Marburg Virus | Marburg virus pseudotyped entry inhibition, cell reporter | Potency, µM (top dose mostly 37.8 µM), actives largely listed as inhibitors | 300,000 compounds, 1.8% hits | AID 540276, 2011; calls by dose curve; tested in HEK293 cells
Shiga toxin inh: A qHTS for Small Molecule Inhibitors of Shiga Toxin | Vero cells, Shiga toxin protein synthesis inhibition reporter | inhibition, % at 38.7 µM | 290,000 compounds, 9.2% hits; in the data active = inhibition mostly above about 28%, no sharp cut-off; inactive = mostly below about 43%
LASV entry inh: qHTS for Inhibitors of binding or entry into cells for Lassa Virus; AID 540256, 2011; 300,000 compounds, 1.2% hits; Potency, µM (highest dose often 37.9 µM), most hits filed as inhibitors; Lassa virus pseudotype entry inhibition, cell reporter; calls by dose curve; tested in HEK293 cells; note: nearly all actives have a fitted effect of over 50% in size
CHX counter-2: Cycloheximide Counterscreen for Small Molecule Inhibitors of Shiga Toxin (Confirmatory) | shares compounds with Shiga toxin inh | Cycloheximide counterscreen, protein synthesis reporter, Shiga toxin assay | Potency, µM (top dose mostly 38.3 µM), actives largely listed as activators | 510 compounds, 3% hits; calls by dose curve
Each line names hits and unclear results; the compound was inactive in the other large screens (follow-up assays come after a bar, where shown).

CCOCCCNc1ccc(N2C(=O)CCCC2=O)cc1[N+](=O)[O-]	LASV entry inh inconclusive
Cc1cc(C)c(SSc2nnnn2-c2ccccc2)c(C)c1	none (no result: CHX counter-1, Marburg entry inh, Shiga toxin inh, LASV entry inh)
Nc1scn[n+]1Cc1cccc2cccnc12	none (no result: Marburg entry inh, LASV entry inh)
CCc1ccc(-n2c(=O)c3c4c(sc3n(Cc3ccccc3C#N)c2=O)CCC4)cc1	none (no result: AMA1 RON2 block, CHX counter-1, Shiga toxin inh)
O=c1n(CCCN2CCN(C3CCCC(Cl)C3)CC2)nc2ccccn12 (centres undefined)	none (no result: AMA1 RON2 block, CHX counter-1, Shiga toxin inh, LASV entry inh)
O=C(/C=C/c1cccc([N+](=O)[O-])c1)N1CCOCC1	Marburg entry inh inconclusive
CCOC(=O)c1ccc2nc(C)c(CC)c(Cl)c2c1	Marburg entry inh inconclusive
Cc1ccc(N/C(C(Cl)=C(Cl)Cl)=C(/Cl)[N+](=O)[O-])c(C)c1	AMA1 RON2 block inconclusive, Shiga toxin inh 23 | CHX counter-2 inactive
CCSc1ccccc1C(=O)N1CCN(c2nc3ccccc3s2)CC1	none (no result: AMA1 RON2 block, CHX counter-1, Marburg entry inh, Shiga toxin inh)
COc1cc2oc(=O)cc(-c3ccc(-c4ccc(F)c(Cl)c4)cc3)c2c(OC)c1OC	none (no result: Marburg entry inh, LASV entry inh)
COc1ccc(-n2nc(C(=O)NCC(=O)NCC3COc4ccccc4O3)c3ccccc3c2=O)c(OC)c1 (centres undefined)	Marburg entry inh inconclusive
O=C(O)c1cc(S(=O)(=O)Nc2ccc(OCc3ccccc3)cc2)ccc1Br	Shiga toxin inh 40 | CHX counter-2 inconclusive
CC1=C(C(=O)N(C)C)CC(CC(=O)NCCCCc2ccccc2)C(=O)N1Cc1ccccc1 (centres undefined)	none (no result: CHX counter-1, Marburg entry inh, Shiga toxin inh, LASV entry inh)
Cc1cccc(N2CCN(C(=O)Cn3c(C)c4cnn(-c5ccccc5)c(=O)c4c3C)CC2)c1C	LASV entry inh inconclusive (no result: AMA1 RON2 block, CHX counter-1, Shiga toxin inh)
CC[C@H](C)[C@H](NC(=O)[C@H](Cc1ccccc1)NC(=O)[C@H](C)NC(=O)[C@H](CC(=O)O)NC(=O)[C@H](CCCCN)NC(=O)[C@H](CO)NC(=O)[C@@H]1CCCN1C(=O)[C@@H]1CCC(=O)N1)C(=O)NCC(=O)N[C@@H](CC(C)C)C(=O)N[C@@H](CCSC)C(N)=O	none (no result: AMA1 RON2 block, Marburg entry inh, LASV entry inh)
O=S(=O)(NCc1ccccn1)c1ccccn1	none (no result: Marburg entry inh, LASV entry inh)
CCOc1ccc(S(=O)(=O)Nc2ccc3c(c2)n(C)c(=O)n3C)cc1	Shiga toxin inh 92 | CHX counter-2 inactive
Cn1nnnc1SCC(=O)Nc1ccc(Br)cc1Br	none (no result: CHX counter-1, Shiga toxin inh)
Cc1ccc(NC(=O)c2cc(C)nc3ccccc23)c(Br)c1	none (no result: Shiga toxin inh)
O=C(NC(=S)NNC(=O)[C@H]1C[C@@H]1c1ccccc1)c1ccc(F)cc1	none (no result: Marburg entry inh, LASV entry inh)
CN(C)c1ccc(C(=O)NCc2ccc3c(c2)CCO3)cc1	Shiga toxin inh 55 | CHX counter-2 inactive
CN(C)S(=O)(=O)N1CCC(Oc2cccc(C(=O)NC3CCCCCC3)c2)CC1	Marburg entry inh inconclusive, LASV entry inh inconclusive
COc1ccc(-c2csc(NC(=O)COc3ccc(N(C)S(=O)(=O)c4ccc(C)cc4)cc3)n2)cc1	Marburg entry inh inconclusive
CC(=O)c1cccc(N2C(=O)C3C4CCC(C4=C(C)C)C3C2=O)c1 (centres undefined)	Marburg entry inh inconclusive, Shiga toxin inh 25 | CHX counter-2 inactive
Cc1ccc(S(=O)(=O)N2CCN(C(=O)CCC(=O)NCc3cccc(C(F)(F)F)c3)CC2)cc1	Marburg entry inh inconclusive (no result: CHX counter-1, Shiga toxin inh)
CCOC(=O)Nc1ccc2c(c1)Nc1ccccc1S2	AMA1 RON2 block inconclusive, Marburg entry inh inconclusive, Shiga toxin inh 31 | CHX counter-2 inactive
COc1ccc2[nH]cc(CCNCc3cccnc3)c2c1	none (no result: Marburg entry inh, LASV entry inh)
CCC(C)(O)c1[nH]c2ccc(C(F)(F)F)cc2c1C (centres undefined)	Shiga toxin inh 18 (no result: Marburg entry inh, LASV entry inh) | CHX counter-2 inactive
Cc1ccccc1C(=O)NNC(=S)NC(=O)c1cccnc1	none
CCOC(=O)C1CCN(Cc2ccccn2)CC1	none (no result: AMA1 RON2 block, Marburg entry inh, LASV entry inh)
O=C(COC(=O)c1ccc(S(=O)(=O)N2CCCCCC2)cc1)NCc1ccc(Cl)cc1	none (no result: CHX counter-1, Marburg entry inh, Shiga toxin inh, LASV entry inh)
COc1ccc(C)cc1N1C(=N)/C(=C2/Nc3ccccc3S2)C(c2ccccc2)C1=O (centres undefined)	Marburg entry inh inconclusive, Shiga toxin inh 21 | CHX counter-2 inactive
O=C(c1ccco1)N1CCN(C(=O)c2cc(-c3ccccn3)nc3ccc(Cl)cc23)CC1	Shiga toxin inh 32, LASV entry inh inconclusive | CHX counter-2 inactive
c1ccc(OCCCn2ccnc2)cc1	Shiga toxin inh 42 | CHX counter-2 inactive
Cc1cc(C(=O)COC(=O)c2cccn2C)c(C)n1Cc1ccco1	Shiga toxin inh 50 (no result: Marburg entry inh, LASV entry inh) | CHX counter-2 0.71µM
CC(C)Cc1nnc(NC(=O)CCC(=O)Nc2ccccc2)s1	none
COC(=O)C1=C(C)N(Cc2ccccc2)C(=S)NC1CCc1ccccc1 (centres undefined)	none (no result: AMA1 RON2 block, CHX counter-1, Shiga toxin inh, LASV entry inh)
CC(C)C(NC(=O)c1c(F)cccc1F)C(=O)NC1CC(C)(C)NC(C)(C)C1 (centres undefined)	none
Cc1ccccc1S(=O)(=O)Nc1ncnc2ccccc12	Shiga toxin inh 33 | CHX counter-2 inactive
Cc1ccc(S(=O)(=O)N2CCC(C(=O)N[C@@H](Cc3ccccc3)C(=O)O)CC2)cc1	Marburg entry inh inconclusive, Shiga toxin inh 34 | CHX counter-2 inactive
CNc1nc(N/N=C/c2cc([N+](=O)[O-])ccc2F)nc(Nc2ccccc2)n1	none (no result: CHX counter-1, Marburg entry inh, Shiga toxin inh, LASV entry inh)
COc1ccccc1C(=O)CSc1nccn1C	Shiga toxin inh 22 | CHX counter-2 inactive
O=C(Cn1nc(C(=O)O)c2ccccc2c1=O)Nc1nc(-c2ccccc2)cs1	Shiga toxin inh 40 (no result: Marburg entry inh, LASV entry inh) | CHX counter-2 inconclusive
COc1ccc(NC(=O)c2c(Cl)n(C)c3ccccc23)cc1	Marburg entry inh inconclusive, Shiga toxin inh 40 | CHX counter-2 13µM
COc1ccc(N(C(=O)c2csnn2)C(C(=O)NC2CCCC2)c2cccs2)cc1 (centres undefined)	Shiga toxin inh 56 | CHX counter-2 inactive
Cc1cc(N/C=C\c2nnnn2-c2ccccc2)no1	Shiga toxin inh 30 | CHX counter-2 inconclusive
CCOc1ccc(NC(=O)[C@@H]2CCC(=O)N2C2OC(=O)c3ccccc32)cc1 (some centres undefined)	none (no result: Marburg entry inh, LASV entry inh)
COc1ccc(N2CCN(Cc3csc(C)c3-c3ccc(C)cc3)CC2)cc1	AMA1 RON2 block 10µM, Marburg entry inh inconclusive, Shiga toxin inh 40, LASV entry inh inconclusive | CHX counter-2 inactive
FC(F)(F)c1nnc(-c2ccccc2)nc1Sc1ccccc1	Marburg entry inh inconclusive
O=C(Nc1nnc(Cc2ccccc2)s1)c1cccnc1	Shiga toxin inh 59 | CHX counter-2 inactive
CCCCC(=O)Nc1ccc(C(=O)NNC(=O)CCc2ccccc2)cc1	none
CCc1ccc(NC(=O)c2nc(S(=O)(=O)Cc3ccccc3)ncc2Cl)cc1	none (no result: AMA1 RON2 block, Marburg entry inh, LASV entry inh)
Nc1ccc2nn(-c3cccc4ccccc34)nc2c1	Marburg entry inh inconclusive, Shiga toxin inh 49 | CHX counter-2 inactive
O=C(Nc1ccc(/C=C/c2nc3ccccc3o2)cc1)c1ccc(F)cc1	Shiga toxin inh 37 | CHX counter-2 2.2µM
COc1ccc(N2CCN(Cc3nc4c(c(=O)[nH]c(=O)n4C)n3CC(C)=O)CC2)cc1	Shiga toxin inh 30 (no result: Marburg entry inh, LASV entry inh) | CHX counter-2 inactive

Screening data as filed in PubChem.
